Reference: PubChem BioAssay
Active and inactive are the calls of the source.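 The calls were made as follows, unless noted: active = fluorescence slope higher than the sample average by over 3 SD (cut at about -0.22 in these data, passing the limit was not always enough); inactive = the rest.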

Assays:
[1] = inhibitors of TNFa-induced NFkB p65 translocation, primary screen, imaging, HUVEC, MLSMR starter and 10KST1 sets (AID 438;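 active = inhibition above 20% together with a positive visual image hit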;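 also: compound added about 3h40 before a 20 min TNFalpha stimulation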;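 as to inhibition: signal is the nuclear over cytoplasmic p65 intensity ratio per well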); settings: HUVEC TNFa-induced p65 nuclear translocation; cell count: measured here: nuclei count (cytotoxicity indicator), at 2.08 µM; inhibition: at 2 µM, stronger effect = higher value, 0% TNFa-plus-vehicle, 100% no-TNFa wells
[2] = inhibitors of mutant huntingtin aggregation, primary screen, imaging, exon1htt(103Q)mCFP cells, high-content imaging (AID 483;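 active = visual image review flags a hit and inhibition of aggregation exceeds 20%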;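 also: compound exposure lasted 3 days before fixation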;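 as to nuclei count: percent of the per-plate median nuclei count of sample wells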); settings: exon1htt(103Q)mCFP cell line, aggregate imaging, at 2 µM; inhibition of aggregation: stronger effect = higher value; nuclei count: measured here: cell count, toxicity
[3] = inhibitors of E-selectin induction by TNFa, primary screen, imaging, HUVEC, immunofluorescence, MLSMR starter and 10KST1 sets (AID 487;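 active = visually confirmed hit in the image check and inhibition above 20%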;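 as to inhibition: signal is fraction of cell area covered by stained E-selectin grains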;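 as to nuclei count: 100% = median nuclei count of all wells on the same plate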); settings: HUVEC TNFalpha-induced E-selectin immunofluorescence imaging, at 2 µM; inhibition: stronger effect = higher value; nuclei count: measured here: cell number, toxicity
[4] = target: Voltage-gated potassium channel subunit beta-2 (Rattus norvegicus) (UniProt P62483); assay: KvBeta enzyme negative modulators, primary screen, biochemical, NADPH fluorescence (AID 622); settings: recombinant KvBeta, 4-cyanobenzaldehyde reduction, at 10 µM, stronger effect = higher value;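 also: slope of raw intensity against log time taken from 70 to 1610 s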
Voltage-gated potassium channel subunit beta-2 (Rattus norvegicus), sequence (P62483 whole entry, looked up): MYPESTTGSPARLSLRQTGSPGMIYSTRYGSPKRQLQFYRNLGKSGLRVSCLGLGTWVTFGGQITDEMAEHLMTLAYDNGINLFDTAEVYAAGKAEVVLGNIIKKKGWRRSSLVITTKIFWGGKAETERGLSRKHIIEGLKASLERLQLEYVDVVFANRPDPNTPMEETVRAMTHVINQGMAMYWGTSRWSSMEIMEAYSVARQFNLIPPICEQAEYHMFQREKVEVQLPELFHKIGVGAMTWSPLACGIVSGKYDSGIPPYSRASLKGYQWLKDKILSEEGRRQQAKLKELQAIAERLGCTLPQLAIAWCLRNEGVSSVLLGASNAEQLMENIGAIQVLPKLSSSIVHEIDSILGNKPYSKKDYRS

[5] = target: Voltage-gated potassium channel subunit beta-2 (Rattus norvegicus) (UniProt P62483); assay: KvBeta positive modulators, primary screen, biochemical, NADPH fluorescence (AID 623;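 active = NADPH fluorescence slope more negative than the mean of all samples by about 3 SD, 99.7% confidence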;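 also: fluorescence intensity change per second fitted from 20 to 320 s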); settings: Recombinant KvBeta, NADPH fluorescence decrease slope, 10 min; at 10 µM; stronger effect = lower value
[6] = target: Alpha-2C adrenergic receptor (Homo sapiens) (UniProt P18825); assay: modulators of alpha2C/GIRK thallium flux, primary screen, cell-based, HEK293 alpha2C/GIRK1/2 (AID 624;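 active = fluorescence slope after compound addition differing from the mean of all screened samples at 99.7% confidence, in either direction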;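 also: slope of fluorescence ratio to pre-addition baseline per second over 15 to 24 s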); settings: thallium flux BTC fluorescence, at 10 µM, actives lie on both sides
Alpha-2C adrenergic receptor (Homo sapiens), sequence (P18825 whole entry, looked up): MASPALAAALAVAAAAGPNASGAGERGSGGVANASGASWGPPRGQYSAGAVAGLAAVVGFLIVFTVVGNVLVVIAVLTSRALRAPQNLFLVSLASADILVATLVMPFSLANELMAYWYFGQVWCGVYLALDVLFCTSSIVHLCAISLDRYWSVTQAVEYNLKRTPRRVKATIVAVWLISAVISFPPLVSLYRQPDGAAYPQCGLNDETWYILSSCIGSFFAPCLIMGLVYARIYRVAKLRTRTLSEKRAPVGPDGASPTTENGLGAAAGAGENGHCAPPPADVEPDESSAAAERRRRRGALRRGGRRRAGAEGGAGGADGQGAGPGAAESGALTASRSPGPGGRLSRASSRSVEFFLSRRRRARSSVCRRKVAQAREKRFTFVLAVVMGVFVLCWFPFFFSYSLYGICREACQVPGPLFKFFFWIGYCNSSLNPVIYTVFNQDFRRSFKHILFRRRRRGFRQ

[7] = inhibitors of Sendai virus-induced IRF3 signaling, primary screen, TLR/RLR signaling modifier project, cell-based, Sendai virus stimulus, luciferase, 10K MLSCN set (AID 602276;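 active = inhibition at or above 50% at 10 µM; inactive = inhibition below 50%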;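 also: firefly luciferase from ISG56 promoter only with Renilla not read in this screen; 0% = Sendai virus plus DMSO and 100% = medium plus DMSO without virus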); settings: HEK293 RL24 IRF3 luciferase reporter, at 10 µM, stronger effect = higher value
[8] = inhibitors of poly I:C-induced TLR3 signaling, primary screen, cell-based, poly I:C stimulus, luciferase, 10K MLSCN set (AID 602277;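 active = inhibition of the reporter signal at or above 50%; inactive = inhibition below 50%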); settings: HEK293-TLR3 RL24 IRF3 luciferase reporter, at 10 µM, stronger effect = higher value

Compound | cell count [1] | inhibition [1] | inhibition of aggregation [2] | nuclei count [2] [%] | inhibition [3] | nuclei count [3] [%] | fluorescence slope [4] | NADPH fluorescence slope [5] | slope [6] | inhibition [7] | inhibition [8]
Cc1c(C(=O)O)c(-c2ccccc2)nn1-c1ccccc1 | 119 | 12.1% (inactive) | 3.2% (inactive) | 85.6 | -11.7% (inactive) | 127 | -0.39 (inactive) | -0.000126 (inactive) | 0.00692 (inactive) | 15% (inactive) | -3.71% (inactive)
Cc1cc(C(=O)NCCN2CCCCC2C)n(-c2ccccc2)n1 (centres undefined) | 879 | 0.6% (inactive) | 11.3% (inactive) | 96 | -39.7% (inactive) | 113 | -0.552 (inactive) | -4.7e-05 (inactive) | 0.0056 (inactive) | 1.98% (inactive) | 23.7% (inactive)
O=C1NC(=O)C(CC(=O)N(Cc2ccco2)C2(C(=O)NC3CCCC3)CCCCC2)N1 (centres undefined) | 670 | -7.4% (inactive) | 28.8% (active) | 106 | -67.8% (inactive) | 127 | -0.534 (inactive) | -3.9e-05 (inactive) | 0.00746 (inactive) | -0.4% (inactive) | 18.4% (inactive)
CC(C)C(OC(=O)c1ccco1)C(=O)NCc1ccccc1 (centres undefined) | 489 | 5% (inactive) | -10.8% (inactive) | 108 | -122% (inactive) | 126 | -0.443 (inactive) | 2.2e-05 (inactive) | 0.00599 (inactive) | 11.3% (inactive) | 10.5% (inactive)
Cc1ccc(N2CC(C)Cn3c2nc2c3c(=O)n(CC(=O)OCc3ccccc3)c(=O)n2C)cc1C (centres undefined) | 242 | -3.2% (inactive) | 21.6% (inactive) | 77.7 | -43% (inactive) | 109 | -0.473 (inactive) | -2.8e-05 (inactive) | 0.00778 (inactive) | 28.5% (inactive) | 16.6% (inactive)
Cc1ccc(-n2nnnc2SCC(=O)c2cc(C)n(CC3CCCO3)c2C)cc1 (centres undefined) | 452 | 6.3% (inactive) | -11.9% (inactive) | 102 | -52.2% (inactive) | 121 | -0.437 (inactive) | 3.2e-05 (inactive) | 0.00567 (inactive) | 15.1% (inactive) | -0.555% (inactive)
COc1ccc(Cl)cc1S(=O)(=O)N1CCN(c2ccc(F)cc2)CC1 | 657 | -1.1% (inactive) | -29.1% (inactive) | 101 | 36.7% (inactive) | 137 | -0.319 (inactive) | -1.3e-05 (inactive) | 0.00495 (inactive) | 46.4% (inactive) | 0.0275% (inactive)
CC1=C(C(=O)OC2CCCC2)C(c2ccc(C)o2)C2=C(CC(c3cccs3)CC2=O)N1 (centres undefined) | 346 | 3.5% (inactive) | -7.2% (inactive) | 81.1 | -10.5% (inactive) | 99 | -0.459 (inactive) | -5.5e-05 (inactive) | 0.00301 (inactive) | -5.28% (inactive) | 16.8% (inactive)
COC(=O)c1cccc(NC(=O)Cc2coc3cc(OC)ccc23)c1 | 402 | 11.4% (inactive) | 5.4% (inactive) | 75.4 | -64.1% (inactive) | 120 | -0.595 (inactive) | -6.1e-06 (inactive) | 0.0055 (inactive) | 4.7% (inactive) | -15.2% (inactive)
COc1ccc(S(=O)(=O)NCCC(=O)NC2CCCCCCC2)cc1 | 293 | 2.8% (inactive) | 13.6% (inactive) | 95 | -89.3% (inactive) | 97 | -0.4 (inactive) | -8.9e-05 (inactive) | 0.00674 (inactive) | 17.8% (inactive) | 26% (inactive)
CC1CCN(c2nc3c(c(=O)[nH]c(=O)n3C)n2CCSc2ncccn2)CC1 | 548 | 0.8% (inactive) | -8.6% (inactive) | 83.9 | -15.9% (inactive) | 118 | -0.43 (inactive) | -8.7e-05 (inactive) | 0.00584 (inactive) | 8.83% (inactive) | 24.8% (inactive)
Cc1c(C(=O)Nc2cnccn2)oc2ccccc12 | 370 | 7.3% (inactive) | 7.5% (inactive) | 95.3 | -97.6% (inactive) | 108 | -0.371 (inactive) | 4.4e-05 (inactive) | 0.00977 (inactive) | 0.764% (inactive) | -4.49% (inactive)
O=C(CSc1nnc(-c2ccco2)n1-c1ccccc1)N1CCN(C(=O)c2ccco2)CC1 | 537 | -7.8% (inactive) | 27.8% (active) | 59.4 | 0.8% (inactive) | 116 | -0.474 (inactive) | -1.7e-05 (inactive) | 0.00672 (inactive) | 11.5% (inactive) | 31.2% (inactive)
COc1ccccc1Cn1nnc2c(=O)[nH]c(C3CCN(C(=O)c4ccccc4Cl)CC3)nc21 | 324 | 3.2% (inactive) | 1.4% (inactive) | 109 | -5.4% (inactive) | 98 | -0.624 (inactive) | -1.1e-05 (inactive) | 0.00545 (inactive) | 18.5% (inactive) | 40.2% (inactive)
